Measured values published in PubChem BioAssay (NCI).
Compounds without any hit were thinned out: in the full panel of roughly 83,000, 20% have a hit.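 Testing used 96-well plates and a 48-hour single-concentration exposure. Example: -40 means 40% of the starting cells died.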 A number with no mark means an inactive call. Calls of active or inactive are those of the source. Rule for the calls: active = growth percent below 10; inactive = the rest.

Legend:
Test in all cases: NCI-60 one-dose screen, 48 h (100 = growth as untreated, 0 = no growth, -100 = all killed)
Details in all cases: 10 µM unless noted
[1] = test system: HCT-15 colon
[2] = test system: HT29 colon
[3] = test system: SNB-75 CNS
[4] = test system: SNB-19 CNS
[5] = test system: U251 CNS
[6] = test system: PC-3 prostate
[7] = test system: UACC-62 melanoma
[8] = test system: SK-MEL-28 melanoma
[9] = test system: SK-MEL-2 melanoma
[10] = test system: EKVX NSCLC
[11] = test system: SN12C renal
[12] = test system: UO-31 renal
[13] = test system: TK-10 renal
[14] = test system: ACHN renal
[15] = test system: CAKI-1 renal
[16] = test system: A498 renal
[17] = test system: CCRF-CEM leukemia
[18] = test system: MOLT-4 leukemia
[19] = test system: LOX IMVI melanoma
[20] = test system: SK-MEL-5 melanoma

| Structure (SMILES) | growth [1] | growth [2] | growth [3] | growth [4] | growth [5] | growth [6] | growth [7] | growth [8] | growth [9] | growth [10] | growth [11] | growth [12] | growth [13] | growth [14] | growth [15] | growth [16] | growth [17] | growth [18] | growth [19] | growth [20] |
| --- | --- | --- | --- | --- | --- | --- | --- | --- | --- | --- | --- | --- | --- | --- | --- | --- | --- | --- | --- | --- |
| CC(=O)Oc1ccccc1C(=O)/C=C/c1cccc([N+](=O)[O-])c1 | 54.9% | 48.8% | 60.2% | 81.1% | 54.3% | 71.1% | 85.7% | 95.6% | 96.2% | 75.6% | 78.9% | -28.1% (active) | 134% | 75.3% | 67.6% | 92.6% | 5.04% (active) | 50.8% | – | – |
| c1csc(-c2nc(-c3cc4ccccc4c(N4CCOCC4)n3)cs2)c1 | 90.4% | 97.1% | 81.5% | 87.1% | 82.2% | 93.4% | 28.9% | 55.2% | 47.4% | 87.9% | 92.4% | 71.3% | 123% | 85.2% | 84.5% | 86.2% | 107% | – | – | – |
| COc1ccc(-c2cc(-c3cccs3)n(N=O)c(=O)c2C#N)cc1 | 129% | 107% | 88.9% | 99.1% | 112% | 104% | 95.4% | 124% | 105% | 115% | 95.8% | 89.4% | 114% | 109% | 102% | 87.7% | 58.1% | 107% | 96.3% | – |
| O=C(/C=C\c1ccc2c(c1)OCO2)/C=C/c1ccc2c(c1)OCO2 | 11% | 32.1% | 75.7% | 68.9% | 19.4% | 91.1% | 75.1% | 105% | 127% | 82.4% | 86.5% | 76.3% | 96.1% | 88.3% | 89.2% | 126% | 31.4% | 35.2% | – | – |
| Nc1ccc(Br)cn1 | 102% | 104% | 87.3% | 107% | 108% | 98.9% | 97.3% | 107% | 98.8% | 110% | 96.3% | 93.4% | 107% | 109% | 113% | – | 80.4% | 91.5% | – | – |
| COc1ccc(C2CC(=O)c3c(nc4ccc(Cl)cc4c3N)C2)cc1 (configuration not stated) | 92.5% | 101% | 95.7% | 103% | 106% | 101% | 99.5% | 98.4% | 118% | 97.6% | 101% | 92.2% | 80.6% | 105% | 88.5% | 100% | 91.6% | 95.1% | – | – |
| COc1ccc(-n2c(/C=C/c3ccc(O)c(OC)c3)cc(/C=C/c3ccc(O)c(OC)c3)nc2=O)cc1 | 59% | -59.1% (active) | 54.5% | 69.9% | 32.4% | 53.7% | 68.1% | 58.5% | 84.9% | 56.7% | 66.6% | 47.8% | 104% | 69.5% | 87.4% | 113% | 15.2% | 17.2% | 13% | – |
| C=C(C)[C@@H]1CC[C@]2(C(=O)OC)CC[C@]3(C)[C@H](CC[C@@H]4[C@@](C)(CC/C(N)=N/O)[C@H](C(=C)C)CC[C@]43C)[C@@H]12 | 102% | 99.1% | 95.4% | 95.9% | 97.7% | 86.1% | 99.6% | 101% | 97.9% | 97% | 97.2% | 93% | 105% | 101% | 77.7% | 95.1% | 107% | 92.4% | – | – |
| Cc1cccc(C)c1NCc1nc(-c2ccccc2)n[nH]1 | 101% | 103% | 89.7% | 94.7% | 101% | 100% | – | 96.8% | 101% | 95% | 105% | 90.6% | 101% | 96.8% | – | 100% | 110% | 98% | 97.9% | – |
| COc1cc(/C=N/NC(=S)NNC(=S)NC2CCCCC2)cc(OC)c1OC | 91.9% | 108% | 91.5% | 98.3% | 100% | 81.3% | 85.8% | 99% | 108% | 84.1% | 87.8% | 70.3% | 147% | 94.2% | 77.7% | 96.6% | 88.7% | 73.8% | – | – |
| CC(C)(C)c1[nH]nc2c1C(c1cc3ccccc3[nH]c1=O)Nc1cc(C(=O)OCc3ccccc3)ccc1N2 (configuration not stated) | 55.3% | 62.1% | 71.7% | 61.7% | 51.6% | 41.4% | 49.1% | 77.2% | 67% | – | 61.2% | 47.2% | 47.6% | 28.6% | 54.6% | 65% | 37.9% | 18% | – | – |
| CC1=NN(c2ccc(S(=O)(=O)O)cc2Cl)C(=O)C1 | 112% | 109% | 90.2% | 96.2% | 107% | 103% | 103% | 122% | 112% | 101% | 100% | 89.2% | 101% | 105% | 85.1% | 102% | 99.1% | 123% | 104% | – |
| Nc1ncnc2nc(Br)[nH]c12 | 108% | 102% | 87.2% | 101% | 89.4% | 78.3% | – | 114% | 102% | 105% | 100% | 101% | 96.2% | 98.7% | 93% | 98.1% | 94.3% | 96.1% | 93.7% | – |
| COC(=O)[C@]12CC[C@@H](C)[C@H](C)[C@@H]1C1=CC[C@@H]3[C@@]4(C)C[C@@H](OC(C)=O)[C@H](O)[C@@](C)(COC(C)=O)[C@@H]4[C@H](O)C[C@@]3(C)[C@]1(C)CC2 | -79.4% (active) | -84.1% (active) | -81.1% (active) | – | -94.2% (active) | -95.1% (active) | – | -88.3% (active) | -73.6% (active) | -88.8% (active) | -69.9% (active) | -81.6% (active) | -86.5% (active) | -91.9% (active) | -88.2% (active) | -94.4% (active) | -54.3% (active) | -34.3% (active) | -100% (active) | -99.9% (active) |
| COc1cc2nc(Cl)nc(Nc3cccc(C(=O)/C=C/c4ccc(F)cc4)c3)c2cc1OC | -4.45% (active) | 16.1% | 88.3% | – | 32.6% | 46.4% | 51.5% | 62.6% | 93.9% | 71.1% | 51.6% | 53.9% | 155% | 20% | 56.5% | 86.5% | 15.5% | 35.7% | – | 73.4% |
| C=C(C)[C@@H]1CC[C@]2(C(=O)N3CCN(C)CC3)CC[C@]3(C)[C@H](CC[C@@H]4[C@@]5(C)C/C(=C/c6ccc(C(F)(F)F)cc6)C(=O)C(C)(C)[C@@H]5CC[C@]43C)[C@@H]12 | 86.5% | 95.7% | 80.7% | – | 87.1% | 78.8% | 96.3% | 104% | 106% | 87.7% | 92.9% | 73.5% | 105% | 96.4% | 68.7% | 97.4% | 88% | 63.8% | – | 99.1% |
| COc1cccc(NC(=O)c2sc3nc4c(cc3c2N)C(=O)CCC4)c1 | 15.7% | 4.77% (active) | -0.688% (active) | – | 14.3% | 10.5% | 34.5% | 62.9% | 25.3% | – | 35.3% | 52.3% | 84.2% | 42.5% | 55.2% | -3.03% (active) | – | – | – | 3.83% (active) |
